Results published in PubChem BioAssay (NCATS).
Values joined by “and” are separate entries in the source; they are usually repeats but may differ in a detail not shown here. Identical values can stand only once. Results filed as inconclusive are left out. Active and inactive are the calls of the source. Unless noted, calls come from the whole dose curve; as a rule, active = well fitted curve in the direction sought with a large enough effect; inconclusive = small, poorly fitted or top-dose-only effect, or another doubt; inactive = no such curve, though single readings can be large; an effect the other way counts as inactive or inconclusive.

Legend:
[1] = target: Mitogen-activated protein kinase 10 (Mus musculus) (UniProt Q61831); test: JNK3 AlphaScreen Assay (AID 530; active = well fitted curve in either direction with a large enough effect, not every such curve was filed as active;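 note: kinase came from lysate of stimulated human HepG2 cells; signal reports phosphorylation of biotinylated GST-cJun 1-79 at Ser73 with 10 µM ATP; % is set by controls: 0 for no effect and ±100 for the full control effect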)
Method in brief: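 Activity was read by AlphaScreen after JNK3-containing HepG2 lysate (cytokine pre-activated) phosphorylated biotinylated GST-cJun with 10 uM ATP at room temperature. Phospho-Ser73 cJun antibody with Protein-A acceptor beads provided detection.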

[2] = Cell Viability - LYMP1-003 - Assay at 40 hr (AID 964); note: % is set by controls: 0 for no effect and ±100 for the full control effect; nearly all actives have a fitted effect of over 60% in size
Method in brief: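 Viability is taken as cellular ATP, read by CellTiter-Glo luminescence after 40 h of compound exposure at 37 C. Cells: human lymphoblastoid line LYMP1-003 at 2500/well; AC50 values derived by Hill-equation fitting of concentration-response data.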

[3] = Cell Viability - LYMP2-023 (AID 975);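 note: cellular ATP measured by luciferase luminescence as viability proxy; cells exposed to compound for 24 hours at 37 °C; plate controls were DMSO only for no effect and 92 µM tetraoctylammonium bromide control for full effect; nearly all actives have a fitted effect of over 55% in size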
Method in brief: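 Intracellular ATP, read by CellTiter-Glo luminescence, reports viability after 24 hr compound exposure at 37 C. 2500 lymphoblastoid cells/well (LYMP2-023) seeded 5 hr beforehand; Hill fits give AC50; positive control tetraoctylammonium bromide.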

[4] = Cell Viability - LYMP2-025 (AID 976);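 note: plate controls were DMSO only for no effect and tetraoctylammonium bromide control for full effect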
Method in brief: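 Cytotoxicity read as loss of intracellular ATP (luciferase luminescence) after 24 h compound treatment at 37 C. Uses LYMP2-025 lymphoblastoid cells in 1536-well format; Hill-equation modelling gives AC50; tetraoctylammonium bromide as positive control.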

[5] = Cell Viability - LYMP2-006 (AID 978);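 note: cells exposed to compound for 24 hours; % is set by controls: 0 for no effect and ±100 for the full control effect; nearly all actives have a fitted effect of over 60% in size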
Method in brief: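 qHTS, 1536-well; 2500 cells/well, 5 hr 37 C; cpd 24 hr 37 C; CellTiter-Glo 30 min RT; luminescence. Tetraoctylammonium bromide pos. ctrl. AC50 via Hill eqn.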

[6] = Cell Viability - LYMP2-008 (AID 980); note: % is set by controls: 0 for no effect and ±100 for the full control effect; nearly all actives have a fitted effect of over 60% in size
Method in brief: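 Cytotoxicity determined from ATP-dependent luciferase luminescence (CellTiter-Glo) following 24 h compound exposure of human lymphoblastoid LYMP2-008 cells at 37 C. Concentration-response data fitted to the Hill equation to give AC50.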

[7] = Cell Viability - LYMP2-024 (AID 988);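 note: plate controls were DMSO only for no effect and 92 µM tetraoctylammonium bromide for full effect; nearly all actives have a fitted effect of over 60% in size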
Method in brief: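 Cytotoxicity was taken as a decrease in ATP (CellTiter-Glo luminescence) after 24 hr compound exposure at 37 C of LYMP2-024 lymphoblastoid cells, 2500 cells/well. Concentration-response data were fitted to the Hill equation to give AC50.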

[8] = Cell Viability - LYMP2-026 (AID 989); note: % is set by controls: 0 for no effect and ±100 for the full control effect; nearly all actives have a fitted effect of over 50% in size
Method in brief: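 Cytotoxicity read as ATP-dependent luminescence (CellTiter-Glo, 30 min room temperature) after 24 h compound treatment at 37 C. LYMP2-026 lymphoblastoid line seeded at 2500 cells/well; AC50 derived by standard Hill equation.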

[9] = target: Estrogen receptor (Homo sapiens) (UniProt P03372); test: qHTS assay for small molecule antagonists of estrogen receptor alpha signaling (AID 588513; active = well fitted curve in the direction sought with a large enough effect in the signal ratio, with a control signal flat, not every such curve was filed as active; the % refers to the signal ratio; note: % is set by controls: 0 for no effect and ±100 for the full control effect)
Method in brief: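 Beta-lactamase reporter, antagonist mode, HEK 293 GripTite cells; 0.5nM E2 stimulus, 18 h, 37 C; CCF4 dye 2 h RT; fluorescence. IC50 and efficacy from Hill fits, normalized to E2 and DMSO.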

[10] = target: Estrogen receptor (Homo sapiens) (UniProt P03372); test: qHTS assay for small molecule agonists of estrogen receptor alpha signaling (AID 588514; calls by dose curve;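 note: 0% = vehicle only and 100% = reference agonist; nearly all actives have a fitted effect of over 70% in size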)
Method in brief: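 EC50 and efficacy came from Hill fits of beta-lactamase reporter signal (CCF4 dye, 2 h at room temperature) scaled between DMSO and 20 nM 17-beta-estradiol. Agonist mode: HEK293 ER-alpha-UAS-bla cells in charcoal/dextran-stripped serum medium, 18 h compound exposure at 37 C.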

[11] = target: Glucocorticoid receptor (Homo sapiens) (UniProt P04150); test: qHTS assay for small molecule agonists of glucocorticoid receptor signaling (AID 588532; active = well fitted curve in the direction sought with a large enough effect in the signal ratio, with a control signal flat; the % refers to the signal ratio;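 note: 100% = dexamethasone at 0.1 µM and 0% = DMSO only wells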); conditions: HeLa MMTV-bla, beta-lactamase ratio, agonist, 18 h; hits give high values; percent of dexamethasone control, DMSO zero
Method in brief: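 Cells were plated and rested 3-5 h at 37 C, compounds were added in titration and incubated 18 h, then CCF4 substrate was loaded for 2 h at RT before reading blue/green fluorescence. EC50 came from Hill-equation fitting.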

[12] = target: Peroxisome proliferator-activated receptor gamma (Homo sapiens) (UniProt P37231); test: qHTS assay for small molecule antagonists of peroxisome proliferator-activated receptor gamma signaling (AID 588537; active = well fitted inhibition curve with a large enough effect in the signal ratio, with a control signal flat, not every such curve was filed as active; the % refers to the signal ratio;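 note: reporter cells co-stimulated with 50 nM rosiglitazone agonist during compound treatment; % of control where 0% means no effect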)
Method in brief: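 Fluorescence at 460 and 530 nm (405 nm excitation) reported beta-lactamase cleavage of CCF4 after 2 h room-temperature loading. HEK293 reporter cells in 1% charcoal/dextran-treated FBS had received compound and rosiglitazone for 16 h.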

[13] = target: Retinoic acid receptor RXR-alpha (Homo sapiens) (UniProt P19793); test: qHTS assay for small molecule agonists of retinoid X receptor alpha signaling (AID 588544; calls by dose curve;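 note: 0% = DMSO basal wells and 100% = reference agonist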)
[14] = target: Thyroid hormone receptor beta (Homo sapiens) (UniProt P10828); test: qHTS assay for small molecule antagonists of thyroid hormone receptor beta signaling (AID 588547; active = well fitted inhibition curve with a large enough effect in the signal ratio, with a control signal flat, not every such curve was filed as active; the % refers to the signal ratio;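 note: cells stimulated with 0.4 nM T3 agonist during compound exposure; % is set by controls: 0 for no effect and ±100 for the full control effect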); conditions: TR-UAS-bla HEK293, beta-lactamase ratio, antagonist mode, 18 h
Method in brief: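 TR-UAS-bla GripTite HEK293 cells in 2% charcoal/dextran FBS medium; compounds 0.59 nM to 92 uM with T3 at 0.4nM final, 18 h at 37 C. Beta-lactamase read by CCF4 fluorescence (460/530 nm); Hill fits gave IC50 and efficacy.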

[15] = qHTS assay for small molecule antagonists of the retinoid-related orphan receptor gamma (ROR-gamma) signaling pathway - cell viability counter screen (AID 720652; active = well fitted curve in the direction sought with a large enough effect in the repeat runs; an effect the other way counts as inactive or inconclusive;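 note: CHO reporter cells with doxycycline-induced ROR-gamma expression; compound exposure lasted 16 hr before ATP read; % is set by controls: 0 for no effect and ±100 for the full control effect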)
Method in brief: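 Cytotoxicity counter screen: intracellular ATP (CellTiter-Glo luminescence) measured in the doxycycline-induced CHO RORE-luciferase reporter line after 16 hr compound exposure at 37 C, 5% CO2.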

[16] = Cell Viability - Mesenchymal (AID 546); conditions: mesenchymal cells viability, qHTS; activity change, negative = cytotoxicity: at 91.7 µM (top of the series);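 note: cells exposed to compound for 40 hours before reading; 0% = DMSO only and -100% = 100 µM tamoxifen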
Method in brief: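 Human renal mesenchymal cells (glomerulus-derived), 1000 cells/well, 5 hr 37 °C pre-incubation; compound 40 hr, 37 °C; CellTiter-Glo, 20 min RT; luminescence; AC50 via Hill equation.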

[17] = target: Glucocorticoid receptor (Homo sapiens) (UniProt P04150); test: qHTS assay for small molecule antagonists of glucocorticoid receptor signaling (AID 588533; active = well fitted inhibition curve with a large enough effect in the signal ratio, with a control signal flat, not every such curve was filed as active; the % refers to the signal ratio)
Method in brief: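 Antagonist-mode qHTS: compound titrations added to GRE-bla HeLa cells, then dexamethasone 2 nM final; 18 h, 37 C. CCF4 FRET fluorescence normalized to dexamethasone and DMSO; IC50 from Hill fit.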

[18] = Cell Viability - LYMP1-002 - Assay at 40 hr (AID 994)
Method in brief: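 Cytotoxicity was read as loss of cellular ATP (CellTiter-Glo luminescence) after 40 hr compound exposure at 37 C of 2500 LYMP1-002 lymphoblastoid cells per well. Concentration-response data were fitted with the standard Hill equation to give AC50.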

[19] = target: Bile acid receptor (Homo sapiens) (UniProt Q96RI1); test: qHTS assay for small molecule antagonists of farnesoid X receptor signaling (AID 588526; calls by dose curve; note: % is set by controls: 0 for no effect and ±100 for the full control effect)
Method in brief: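 Antagonist mode: titrated compounds tested against chenodeoxycholic acid stimulation (normalized to 50 uM CDCA and DMSO) in GeneBLAzer HEK293T cells for 16 h. Beta-lactamase read by CCF4 fluorescence; IC50 from Hill fits.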

[20] = qHTS assay to identify small molecules that stimulate interleukin-8 (IL-8) secretion (AID 651758; active = well fitted activation curve with a large enough effect in the signal ratio; the % refers to the signal ratio; note: 0% is about no effect)
Method in brief: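 Compounds are added to THP-1 cells (2000 per well) and left 16 hrs at 37 C. A labeled anti-IL-8 antibody pair is then added, and IL-8 secretion is measured by time-resolved FRET after 1-3 hrs at room temperature.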

Chain of Glucocorticoid receptor (Homo sapiens) (P04150 whole entry, looked up): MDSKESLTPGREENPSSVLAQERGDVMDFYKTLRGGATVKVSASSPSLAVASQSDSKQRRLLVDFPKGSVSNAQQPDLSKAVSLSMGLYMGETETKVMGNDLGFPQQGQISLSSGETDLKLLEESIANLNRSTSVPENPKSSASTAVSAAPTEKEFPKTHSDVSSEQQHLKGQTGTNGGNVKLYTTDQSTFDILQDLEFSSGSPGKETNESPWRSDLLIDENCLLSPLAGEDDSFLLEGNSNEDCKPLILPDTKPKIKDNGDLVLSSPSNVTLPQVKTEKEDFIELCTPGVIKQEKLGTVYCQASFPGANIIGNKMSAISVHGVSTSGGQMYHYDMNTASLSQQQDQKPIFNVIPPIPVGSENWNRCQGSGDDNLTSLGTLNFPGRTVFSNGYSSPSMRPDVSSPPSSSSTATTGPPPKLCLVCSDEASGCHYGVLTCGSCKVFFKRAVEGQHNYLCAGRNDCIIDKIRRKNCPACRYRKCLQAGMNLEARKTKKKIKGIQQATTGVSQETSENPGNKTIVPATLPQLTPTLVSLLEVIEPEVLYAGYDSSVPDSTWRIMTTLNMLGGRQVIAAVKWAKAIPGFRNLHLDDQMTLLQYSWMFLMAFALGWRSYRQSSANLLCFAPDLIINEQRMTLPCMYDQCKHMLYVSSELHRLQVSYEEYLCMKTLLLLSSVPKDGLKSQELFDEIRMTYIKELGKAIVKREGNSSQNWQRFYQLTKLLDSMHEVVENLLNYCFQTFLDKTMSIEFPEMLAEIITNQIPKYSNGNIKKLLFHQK
Chain of Estrogen receptor (Homo sapiens) (P03372 whole entry, looked up): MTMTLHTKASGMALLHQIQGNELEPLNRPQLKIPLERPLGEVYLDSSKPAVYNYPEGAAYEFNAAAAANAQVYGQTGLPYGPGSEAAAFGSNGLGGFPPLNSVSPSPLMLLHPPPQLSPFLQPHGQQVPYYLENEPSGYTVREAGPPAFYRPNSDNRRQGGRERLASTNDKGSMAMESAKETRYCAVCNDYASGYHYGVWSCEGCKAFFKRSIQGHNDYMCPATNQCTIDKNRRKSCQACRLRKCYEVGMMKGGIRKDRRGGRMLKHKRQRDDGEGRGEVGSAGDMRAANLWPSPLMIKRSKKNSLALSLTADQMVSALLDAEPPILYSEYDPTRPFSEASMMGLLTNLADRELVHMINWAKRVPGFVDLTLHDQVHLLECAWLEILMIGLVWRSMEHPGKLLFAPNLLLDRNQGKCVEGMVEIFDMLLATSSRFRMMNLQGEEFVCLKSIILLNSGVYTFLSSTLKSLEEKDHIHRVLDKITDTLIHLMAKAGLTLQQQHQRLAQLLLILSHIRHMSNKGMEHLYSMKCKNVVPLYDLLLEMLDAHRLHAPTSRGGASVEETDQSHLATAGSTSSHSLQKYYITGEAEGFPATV
Chain of Thyroid hormone receptor beta (Homo sapiens) (P10828 whole entry, looked up): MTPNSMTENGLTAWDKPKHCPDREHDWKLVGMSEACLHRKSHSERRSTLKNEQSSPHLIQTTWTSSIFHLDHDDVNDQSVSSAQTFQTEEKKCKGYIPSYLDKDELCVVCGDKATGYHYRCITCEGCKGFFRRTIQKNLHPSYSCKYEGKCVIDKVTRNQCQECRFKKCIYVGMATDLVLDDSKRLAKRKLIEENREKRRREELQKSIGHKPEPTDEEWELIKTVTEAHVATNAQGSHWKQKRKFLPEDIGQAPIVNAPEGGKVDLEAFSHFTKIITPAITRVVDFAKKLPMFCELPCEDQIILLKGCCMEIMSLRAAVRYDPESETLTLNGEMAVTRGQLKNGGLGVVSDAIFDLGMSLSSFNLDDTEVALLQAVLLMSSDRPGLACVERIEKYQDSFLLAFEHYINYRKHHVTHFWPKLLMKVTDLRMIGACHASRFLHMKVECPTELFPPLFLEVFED
Chain of Bile acid receptor (Homo sapiens) (Q96RI1 whole entry, looked up): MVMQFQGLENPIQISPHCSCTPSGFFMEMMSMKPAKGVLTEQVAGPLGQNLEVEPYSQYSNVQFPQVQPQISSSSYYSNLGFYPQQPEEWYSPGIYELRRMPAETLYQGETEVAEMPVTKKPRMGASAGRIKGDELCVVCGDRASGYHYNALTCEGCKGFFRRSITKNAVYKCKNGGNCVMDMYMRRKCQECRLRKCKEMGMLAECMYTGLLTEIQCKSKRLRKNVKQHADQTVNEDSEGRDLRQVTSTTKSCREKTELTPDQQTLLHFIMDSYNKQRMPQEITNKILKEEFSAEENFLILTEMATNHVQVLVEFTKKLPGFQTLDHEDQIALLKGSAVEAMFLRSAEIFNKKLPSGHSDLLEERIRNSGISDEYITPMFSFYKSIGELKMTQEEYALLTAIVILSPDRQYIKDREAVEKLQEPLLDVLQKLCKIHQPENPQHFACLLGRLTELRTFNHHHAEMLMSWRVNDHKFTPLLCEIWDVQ
Chain of Peroxisome proliferator-activated receptor gamma (Homo sapiens) (P37231 whole entry, looked up): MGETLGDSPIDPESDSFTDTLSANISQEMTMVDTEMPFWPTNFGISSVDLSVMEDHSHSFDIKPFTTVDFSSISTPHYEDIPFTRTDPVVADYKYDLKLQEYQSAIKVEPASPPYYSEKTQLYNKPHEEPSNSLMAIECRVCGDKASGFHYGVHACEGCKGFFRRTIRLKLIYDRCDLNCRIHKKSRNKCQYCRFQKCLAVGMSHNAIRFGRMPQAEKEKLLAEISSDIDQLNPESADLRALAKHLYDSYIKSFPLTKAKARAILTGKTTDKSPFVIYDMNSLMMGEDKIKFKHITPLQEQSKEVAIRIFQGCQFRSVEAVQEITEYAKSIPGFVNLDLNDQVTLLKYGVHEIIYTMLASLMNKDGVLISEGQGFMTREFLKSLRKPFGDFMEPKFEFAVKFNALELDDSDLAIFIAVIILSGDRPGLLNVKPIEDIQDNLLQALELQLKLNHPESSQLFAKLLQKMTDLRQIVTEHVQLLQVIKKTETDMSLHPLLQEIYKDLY
Chain of Retinoic acid receptor RXR-alpha (Homo sapiens) (P19793 whole entry, looked up): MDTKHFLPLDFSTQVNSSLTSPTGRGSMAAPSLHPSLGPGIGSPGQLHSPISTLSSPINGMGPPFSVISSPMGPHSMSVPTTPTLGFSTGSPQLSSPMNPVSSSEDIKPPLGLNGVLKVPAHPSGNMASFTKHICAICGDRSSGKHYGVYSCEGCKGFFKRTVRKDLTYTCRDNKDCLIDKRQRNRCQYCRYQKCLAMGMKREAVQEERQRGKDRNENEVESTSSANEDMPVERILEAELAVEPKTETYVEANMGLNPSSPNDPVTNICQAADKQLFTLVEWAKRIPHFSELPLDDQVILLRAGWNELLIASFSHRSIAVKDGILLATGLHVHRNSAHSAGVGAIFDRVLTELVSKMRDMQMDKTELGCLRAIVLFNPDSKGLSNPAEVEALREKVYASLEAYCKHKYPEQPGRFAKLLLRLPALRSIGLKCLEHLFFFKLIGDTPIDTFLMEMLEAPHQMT

OCC(CBr)(CBr)CBr
inactive: Potency [1] | Potency [2] | Potency [3] | Potency [4] | Potency [5] | Potency [6] | Potency [7] | Potency [8] | outcome [9] | Potency [10] | activation [11] 0.0544% | Potency [12] | Potency [13] | activity change % (negative = inhibition) [14] -0.909% | Potency [15]

CCCCC(CC)COC(=O)COc1ccc(Cl)cc1Cl (stereo not given)
inactive: Potency [16] | Potency [2] | Potency [3] | Potency [8] | outcome [9] | Potency [10] | activation [11] -3.61% and -5.37% | Potency [17] | Potency [15]

COc1ccc(C)cc1N
inactive: Potency [1] | Potency [16] | Potency [3] | Potency [4] | Potency [8] | Potency [18] | outcome [9] | Potency [10] | Potency [17]

Oc1c(Cl)cc(Cl)c(Cl)c1Cl
inactive: Potency [1] | Potency [16] | Potency [2] | Potency [6] | Potency [8] | Potency [19] | Potency [17] | Potency [13]

CN(C)c1ccc(Cc2ccc(N(C)C)cc2)cc1
inactive: Potency [16] | Potency [5] | Potency [6] | Potency [7] | Potency [18] | Potency [19] | Potency [17] | Potency [12] | Potency [15]

C/C(Cl)=C/CCl
inactive: Potency [2] | Potency [5] | Potency [6] | Potency [8] | outcome [9] | Potency [10] | Potency [19] | Potency [12] | activity change % (negative = inhibition) [14] 0.318% | Potency [15]

Cc1ccc(C(=O)O)cc1[N+](=O)[O-]
inactive: Potency [2] | Potency [6] | Potency [18] | outcome [9] | Potency [10] | Potency [12] | activity change % (negative = inhibition) [14] 2.7% | Potency [15]

c1ccc(COCc2ccccc2)cc1
inactive: Potency [16] | Potency [2] | Potency [3] | Potency [6] | Potency [7] | Potency [8] | Potency [18] | outcome [9] | Potency [10] | Potency [19] | Potency [17] | Potency [12] | activity change % (negative = inhibition) [14] -18.1% | Potency [20]

CCCCCCCCC1CO1 (stereo not given)
inactive: Potency [2] | Potency [5] | Potency [6] | Potency [7] | Potency [18] | Potency [19] | activation [11] -2.27% | Potency [17] | Potency [12] | Potency [13] | Potency [15]

Cc1ccc(N)cc1[N+](=O)[O-]
inactive: Potency [1] | Potency [3] | Potency [4] | Potency [5] | Potency [6] | Potency [7] | Potency [8] | Potency [17] | Potency [12] | Potency [13] | activity change % (negative = inhibition) [14] -24.5% | Potency [15]
